# Sampled rows, rich in hits. Any-hit rate of the full collection: about 7.5%.
# TSHR antag = blocks TSH signaling through the human TSH receptor | TSHR-expressing cells, TSH-stimulated cAMP HTRF, 2 h; active compounds read low | activity change, negative = inhibition, % at 11.5 µM | actives 0.2% (n = 330,000);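 active = activity change below a set negative limit, meaning inhibition stronger than a set level, cut at about -70% in these data; inconclusive = activity change between two set negative limits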
#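 Competitive HTRF cAMP read-out (cryptate anti-cAMP antibody, cAMP-d2; 30 min, room temperature) in freshly harvested TSHR cells. Compounds added before TSH at EC80 (4nM final), followed by 2 hours' incubation at 37 deg C.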
# RORgamma inh = inhibitors of mouse ROR gamma transcriptional activity | Drosophila S2 Gal4-RORgamma UAS-luciferase reporter, 20 h | actives 5.4% (n = 310,000) | Potency, µM (doses to about 53.6 µM), inactives show at the highest dose activity change, negative = inhibition, usual class: inhibitors | P51450; note: potency is the fitted concentration of half-maximal effect; nearly all actives have a fitted effect of over 60% in size
# Target sequence (P51450 whole entry, looked up, the tested form may be a part): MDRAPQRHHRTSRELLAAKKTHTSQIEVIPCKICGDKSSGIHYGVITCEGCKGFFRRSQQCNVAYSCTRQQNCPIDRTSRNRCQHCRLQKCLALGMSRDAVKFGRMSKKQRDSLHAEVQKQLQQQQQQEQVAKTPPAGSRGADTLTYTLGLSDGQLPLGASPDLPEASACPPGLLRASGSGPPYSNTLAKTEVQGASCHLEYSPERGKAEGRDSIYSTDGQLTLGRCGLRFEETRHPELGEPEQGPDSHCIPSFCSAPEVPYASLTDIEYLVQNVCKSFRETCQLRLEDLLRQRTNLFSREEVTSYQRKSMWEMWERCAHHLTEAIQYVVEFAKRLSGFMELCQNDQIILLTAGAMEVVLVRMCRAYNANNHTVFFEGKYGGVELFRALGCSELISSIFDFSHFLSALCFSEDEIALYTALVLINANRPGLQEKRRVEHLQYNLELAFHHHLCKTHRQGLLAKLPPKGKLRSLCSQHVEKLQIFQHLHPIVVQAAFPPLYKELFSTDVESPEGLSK
#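 Drosophila Schneider cells stably carrying a metallothionein-driven Gal4 DBD–ROR gamma fusion and a UAS-Photinus luciferase reporter were exposed to compound for 1 hr, then induced with copper sulfate (700 uM final) for 20 hr at ambient temperature before luminescence reading.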
# VP16 counter = counter-screen for ROR gamma inhibitors: Gal4-VP16 reporter; Drosophila S2 Gal4-VP16 UAS-luciferase, luminescence, 20 h; Potency, µM (highest dose often 53.6 µM), without a hit: top-dose activity, negative = inhibition, hits mostly inhibitors; actives 3.5% (n = 310,000); AID 2546;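 note: Gal4-VP16 expression switched on by copper sulfate through the metallothionein promoter; potency is the fitted concentration of half-maximal effect; nearly all actives have a fitted effect of over 50% in size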
# B2AR arrestin = beta2AR (human) beta-arrestin recruitment activity; beta-arrestin recruitment to beta2AR, cell-based reporter; P07550; AID 492947; Potency, µM (doses to about 46.1 µM), for the others: top-dose activation, hits mostly activators; actives 0.02% (n = 330,000);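 note: potency is the fitted concentration of half-maximal effect; 0% = DMSO controls and full agonism = EC100 isoproterenol or metaproterenol; nearly all actives have a fitted effect of over 65% in size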
# ELG1 repair inh = ELG1-dependent DNA repair inhibition; HEK293T ELG1-luciferase reporter, luminescence, 16 h; DNA damage induced by 5-fluorouridine; Potency, µM (doses to about 46.1 µM), inactives show top-dose activity change, negative = inhibition, most hits filed as inhibitors; actives 2.3% (n = 330,000); AID 504467; note: potency is the fitted concentration of half-maximal effect; nearly all actives have a fitted effect of over 55% in size
#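 HEK293T cells expressing luciferase-tagged ELG1 (2,000/well) received 5-Fluorouridine plus compound or DMSO for 16 hr at 37 °C. Luciferase was read by ONE-Glo luminescence after 30 min at room temperature.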
# * = called active by the depositor; u = inconclusive; x = not tested or not shown; [ ] = dose if it differs, or a comment. Unless noted, calls come from the whole dose curve; as a rule, active = well fitted curve in the direction sought with a large enough effect; inconclusive = small, poorly fitted or top-dose-only effect, or another doubt; inactive = no such curve, though single readings can be large; an effect the other way counts as inactive or inconclusive. Unless noted, % is set by controls: 0 for no effect and ±100 for the full control effect.
SMILES,TSHR antag,RORgamma inh,VP16 counter,B2AR arrestin,ELG1 repair inh
CCOC(=O)c1ccc(N=Nc2c(C)[nH]n(-c3ccccc3)c2=O)cc1,-1,23%,-14%,0%,2%
Cc1oc2cc(OCc3cnn(-c4ccccc4)c3)ccc2c(=O)c1Oc1ccccc1F,11,32%,-13%,-1%,4%
CC(C)(O)[C@@H]1CCC[N+]2(C)CCCC[C@H]12 (some centres undefined),x,8%,2%,x,x
C/C(=N\Nc1nc(-c2ccccc2)cs1)c1cccs1,0,-8%,1%,1%,u
CCN(CC(=O)Nc1ccccc1C(=O)Nc1ccccc1)Cc1nc2ccccc2c(=O)[nH]1,-10,3.5µM*,u,1%,10µM*
COCCN(C(=S)Nc1cccc(C)c1)C(C)c1cccs1 (centres undefined),2,11µM*,u,0%,5%
CCN(CC)c1nc(=S)nc(NC(C)(C)C)[nH]1,5,1.3µM*,3.2µM*,0%,7%
COc1ccc(N2CCN(C(=O)c3cc(-c4ccc(F)cc4)[nH]c3C)CC2)cc1,-2,44%,1%,-1%,-25%
CCN(CC)CCn1c(=S)[nH]c2ccc(Cl)cc2c1=O,-13,u,u,0%,0%
CCC1(c2ccccc2)NC(=O)N(CC(=O)Nc2ccc(S(N)(=O)=O)cc2)C1=O (centres undefined),10,9%,4%,-1%,2%
O=C(Nc1nnc(C2CC2)o1)c1ccc(S(=O)(=O)N2CCc3ccccc3C2)cc1,-13,0.71µM*,1.8µM*,0%,u
CC(C)[C@H](NC(=O)OC(C)(C)C)c1nnc(S(=O)(=O)Cc2c(F)cccc2Cl)o1,u,4.5µM*,5µM*,0%,-5%
Cn1cccc1C(=O)N1CCC2(CCCN(c3cccc(-c4ccccc4)c3)C2)CC1,x,15%,-1%,x,x
O=C(CSc1nnc(NC(=O)c2ccc(F)cc2)s1)NC1CCCC1,3,-34%,-16%,0%,u
Cc1csc(SCC(=O)c2c(N)n(CC(C)C)c(=O)n(C)c2=O)n1,-11,9%,3%,0%,18µM*
COc1ccc(OC)c(NC(=O)CCN2CCN(Cc3ccccc3)CC2)c1,-4,5%,3%,1%,-5%
CC1CCCC(NC(=O)c2nn(C)c3c2CS(=O)(=O)c2ccccc2-3)C1C (centres undefined),2,3%,-1%,0%,u
CC(=O)c1cccc(NC(=S)Nc2ccn(Cc3cccc4ccccc34)n2)c1,-13,2.8µM*,5µM*,1%,u
CCCCNC(=S)NNC(=O)c1csc(C)c1C,2,u,14µM*,3%,-6%
CC(=O)NC1CCCc2c1cnn2-c1ccc(C(C)(C)C)cc1 (centres undefined),-17,u,-29%,3%,6%
CC1=NN(c2ccccc2)C(=O)C1C(=O)c1cc([N+](=O)[O-])cc([N+](=O)[O-])c1 (centres undefined),15,12%,u,-1%,2%
N#Cc1ccc(C(=O)Nc2nnc(-c3ccco3)o2)cc1,-2,1µM*,3.2µM*,0%,16µM*
O=S(=O)(Nc1cccc2cccnc12)c1ccc(Br)s1,x,0.56µM*,1.1µM*,x,x
COc1ccc(/C=C(/NC(=O)c2ccccc2)C(=O)N/N=C/c2sccc2C)cc1,5,13µM*,u,3%,-29%
CN(Cc1cn(Cc2ccccc2)nc1-c1ccc2c(c1)OCO2)Cc1nccn1C,-11,13µM*,2%,0%,-10%
SMILES,TSHR antag,RORgamma inh,VP16 counter,B2AR arrestin,ELG1 repair inh
S=C1NC[C@H](Cc2ccccc2)N1CCc1cccc2ccccc12,-2,1µM*,5.6µM*,0%,u
COc1ccccc1C(=O)NC(=S)Nc1ccc(N2CCN(C(=O)c3ccco3)CC2)cc1,-30,-13%,10µM*,0%,13µM*
COc1ccc(N2CCN(C(=S)NC(=O)c3cccs3)CC2)c([N+](=O)[O-])c1,-6,0.32µM*,1.4µM*,0%,u
COC(=O)CC1C(=O)NCCN1C(=S)NC(=O)C(c1ccccc1)c1ccccc1 (centres undefined),-1,10µM*,16µM*,0%,-3%
COC(=O)C1=C[C@@H](C(=O)OC)[C@@H]2C3=C(C(=O)C2(C)C)[C@H](c2ccccc2)[C@@H]2C(=O)N(c4ccccc4)C(=O)[C@@H]2[C@@H]3C1,x,14%,0%,x,x
COc1ccc(-n2nc(C(=O)NCC(=O)NCC3COc4ccccc4O3)c3ccccc3c2=O)cc1OC (centres undefined),4,23%,-5%,0%,9.2µM*
Cc1cc2nc(C3CCCN(C(=S)Nc4ccccc4)C3)[nH]c2cc1C (centres undefined),57,13µM*,u,0%,18%
COc1ccc(NC(=O)NCc2cccnc2)c(OC)c1,-2,1%,-3%,0%,0%
CN1/C(=C\C(=O)COC(=O)c2ccc(O)cc2)C(C)(C)c2ccccc21,-19,22%,u,0%,21µM*
COc1cc(-c2nnc(CSc3nnc(Nc4ccc(C(C)C)cc4)s3)o2)cc(OC)c1OC,6,28%,-15%,-1%,6.5µM*
c1cncc(-c2cncnc2-n2ccnc2)c1,x,2%,7%,x,x
COc1ccc(N(CC(=O)NCCC2=CCCCC2)S(=O)(=O)c2ccccc2)cc1OC,5,30%,-5%,0%,u
COCCNc1oc(/C=C/c2ccccc2OC)nc1S(=O)(=O)c1ccccc1,-7,u,-13%,-1%,10µM*
Nc1ccc(F)cc1F,x,-3%,-24%,x,x
CCOC(=O)C(=O)Nc1ccc([N+](=O)[O-])cc1OC,-6,0%,-11%,0%,1%
COc1ccc(-c2cncnc2-c2ccc(OC)cc2O)cc1,-3,u,-5%,0%,5.8µM*
O=C(c1c(O)c2ccc(Cl)cc2[nH]c1=O)C1CC1,x,7%,-1%,x,x
CCC(C)c1ccc(C2C3=C(Nc4nc(N)[nH]c(=O)c42)c2ccccc2C3=O)cc1 (centres undefined),-10,13µM*,u,-1%,8%
Fc1ccc(-c2nnc(Cc3nnc(-c4ccc(F)cc4)o3)o2)cc1,0,5µM*,u,0%,-15%
FC(F)Sc1nc2ccccc2[nH]1,14,13µM*,u,0%,u
CCCNC(=O)/C=C/c1ccc(C(C)C)cc1,-4,-7%,0%,-2%,u
CN(C)S(=O)(=O)c1cccc(C(=O)NC(=S)N(CCC#N)Cc2cccnc2)c1,5,2µM*,-25%[10 µM],0%,10%
Cc1ccc(SCCNC(=S)Nc2ccc(C)cc2C)cc1,5,3.5µM*,7.9µM*,0%,-3%
Cc1ccc(C)c(C(=O)COC(=O)C(C)N2C(=O)C3C4CCC(C4)C3C2=O)c1 (centres undefined),-5,10%,-5%,0%,-1%
Cc1ccc2oc3c(c(=O)c2c1)C(c1cccc(Cl)c1)N(CCCN1CCOCC1)C3=O (centres undefined),-6,6%,3%,9%,10µM*
